Data reported in PubChem BioAssay AID1159580 (chemical genetic matrix, 2015).
“And” between values parts separate entries of the source, which are not always exact repeats. Equal values may be shown once. Hit rate of the full screen: of about 5,500 compounds, about 2,000 (36%) were called active. Roughly 18% stayed inconclusive and do not appear here. Cut-off read from the data, not from the text of the source: active = normalized growth mostly below about 0.91 (no sharp cut-off); inconclusive = no clear call, values can overlap the other calls; inactive = mostly above about 0.92. The list shows a part of the results.

Assay: chemical genetic growth profiling, strain panel (AID 1159580);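 note: tested at 20 µM; growth read once vehicle control cultures reached saturation at 30 °C; 1 = growth at the plate median or of vehicle wells; lower values mean less growth of the strain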
Conditions: growth OD

Measured: normalized growth

CN1CCN(CC(=O)N2c3ccccc3C(=O)Nc3cccnc32)CC1
inactive: S. cerevisiae deletion strains, locus YJR075W, strain HOC1, hits give low values 1.01 and 0.992 | S. cerevisiae deletion strains, locus YKL009W, strain mrt4, hits give low values 0.998 | S. cerevisiae deletion strains, locus YKL068W, hits give low values 1 | S. cerevisiae deletion strains, locus YKL085W, strain MDH1 (second series), hits give low values 1.02 | S. cerevisiae deletion strains, locus YKL085W, strain MDH1, hits give low values 1.02 | S. cerevisiae deletion strains, locus YKL160W, strain elf1, hits give low values 1.01 | S. cerevisiae deletion strains, locus YKL190W, strain CNB1, hits give low values 1.01 | S. cerevisiae deletion strains, locus YKR001C, strain vps1, hits give low values 1.01 | S. cerevisiae deletion strains, locus YKR026C, strain gcn3, hits give low values 1.01 | S. cerevisiae deletion strains, locus YKR091W, strain srl3, hits give low values 1 | S. cerevisiae deletion strains, locus YLL001W, strain dnm1, hits give low values 1.01 | S. cerevisiae deletion strains, locus YLL026W, hits give low values 1.02 | S. cerevisiae deletion strains, locus YLL041C, strain sdh2, hits give low values 1.01 | S. cerevisiae deletion strains, locus YLR027C, strain aat2, hits give low values 1 | S. cerevisiae deletion strains, locus YLR039C, strain RIC1, hits give low values 1.04 | S. cerevisiae deletion strains, locus YLR058C, strain SHM2, hits give low values 1.02 | S. cerevisiae deletion strains, locus YLR102C, strain apc9, hits give low values 1.02 | S. cerevisiae deletion strains, locus YLR113W, strain HOG1, hits give low values 0.989 | S. cerevisiae deletion strains, locus YLR221C, strain rsa3, hits give low values 1.01 | S. cerevisiae deletion strains, locus YLR258W, strain gsy2, hits give low values 1.02 | S. cerevisiae deletion strains, locus YLR262C, strain YPT6 (second series), hits give low values 0.992 | S. cerevisiae deletion strains, locus YLR262C, strain YPT6, hits give low values 1.04 | S. cerevisiae deletion strains, locus YLR268W, strain sec22, hits give low values 1.03 | S. cerevisiae deletion strains, locus YLR320W, strain mms22, hits give low values 1.02 | S. cerevisiae deletion strains, locus YLR330W, strain CHS5, hits give low values 1.01 | S. cerevisiae deletion strains, locus YLR342W, strain FKS1 (second series), hits give low values 1.05 | S. cerevisiae deletion strains, locus YLR342W, strain FKS1, hits give low values 1.01 | S. cerevisiae deletion strains, locus YLR357W, strain rsc2, hits give low values 1.05 | S. cerevisiae deletion strains, locus YLR370C, strain arc18, hits give low values 1.03 | S. cerevisiae deletion strains, locus YLR371W, strain rom2, hits give low values 1.03 | S. cerevisiae deletion strains, locus YLR384C, strain iki3, hits give low values 1.02 | S. cerevisiae deletion strains, locus YLR418C, strain cdc73, hits give low values 1.05 | S. cerevisiae deletion strains, locus YML016C, strain PPZ1, hits give low values 1.01 | S. cerevisiae deletion strains, locus YML032C, strain rad52, hits give low values 1.01 | S. cerevisiae deletion strains, locus YML120C, strain ndi1, hits give low values 1 | S. cerevisiae deletion strains, locus YML124C, strain tub3, hits give low values 1.02 | S. cerevisiae deletion strains, locus YMR058W, strain fet3, hits give low values 1.04 | S. cerevisiae deletion strains, locus YMR078C, strain ctf18, hits give low values 1.01 | S. cerevisiae deletion strains, locus YMR125W, strain sto1, hits give low values 1.01 | S. cerevisiae deletion strains, locus YMR129W, hits give low values 1.02 | S. cerevisiae deletion strains, locus YMR205C, strain PFK2, hits give low values 1.04 | S. cerevisiae deletion strains, locus YMR223W, strain ubp8, hits give low values 1.01 | S. cerevisiae deletion strains, locus YMR231W, strain pep5, hits give low values 1.02 | S. cerevisiae deletion strains, locus YMR263W, strain SAP30, hits give low values 1.01 | S. cerevisiae deletion strains, locus YMR307W, strain GAS1, hits give low values 1.07 | S. cerevisiae deletion strains, locus YNL067W, strain RPL9B, hits give low values 1.01 | S. cerevisiae deletion strains, locus YNL071W, strain lat1, hits give low values 1.03 | S. cerevisiae deletion strains, locus YNL128W, strain TEP1, hits give low values 1.03 | S. cerevisiae deletion strains, locus YNL153C, strain GIM3, hits give low values 1.01 | S. cerevisiae deletion strains, locus YNL175C, strain NOP13, hits give low values 0.985 | S. cerevisiae deletion strains, locus YNL183C, strain NPR1, hits give low values 0.938 | S. cerevisiae deletion strains, locus YNL197C, strain WHI3, hits give low values 0.982 | S. cerevisiae deletion strains, locus YNL209W, strain ssb2, hits give low values 1.02 | S. cerevisiae deletion strains, locus YNL224C, strain SQS1, hits give low values 1.01 | S. cerevisiae deletion strains, locus YNL233W, strain BNI4, hits give low values 1.01 | S. cerevisiae deletion strains, locus YNL248C, strain rpa49, hits give low values 1.03 | S. cerevisiae deletion strains, locus YNL250W, strain rad50, hits give low values 1.01 | S. cerevisiae deletion strains, locus YNL271C, strain bni1, hits give low values 1.01 | S. cerevisiae deletion strains, locus YNL298W, strain CLA4, hits give low values 1.02 | S. cerevisiae deletion strains, locus YNL307C, strain MCK1, hits give low values 1.03 | S. cerevisiae deletion strains, locus YNL322C, strain KRE1 (second series), hits give low values 1.02 | S. cerevisiae deletion strains, locus YNL322C, strain KRE1, hits give low values 1.01 | S. cerevisiae deletion strains, locus YNR049C, strain mso1, hits give low values 1 | S. cerevisiae deletion strains, locus YNR052C, strain pop2, hits give low values 1.03 | S. cerevisiae deletion strains, locus YOL006C, strain TOP1, hits give low values 1.05 | S. cerevisiae deletion strains, locus YOL012C, strain htz1 0.832 | S. cerevisiae deletion strains, locus YOL147C, strain pex11, hits give low values 1.04 | S. cerevisiae deletion strains, locus YOR001W, strain rrp6, hits give low values 1.02 | S. cerevisiae deletion strains, locus YOR061W, strain CKA2, hits give low values 1.01 | S. cerevisiae deletion strains, locus YOR069W, strain VPS5, hits give low values 1.01 | S. cerevisiae deletion strains, locus YOR070C, strain gyp1, hits give low values 1.02 | S. cerevisiae deletion strains, locus YOR080W, strain dia2, hits give low values 1.01 | S. cerevisiae deletion strains, locus YOR083W, strain WHI5 (second series), hits give low values 0.986 | S. cerevisiae deletion strains, locus YOR083W, strain WHI5, hits give low values 0.967 | S. cerevisiae deletion strains, locus YOR106W, strain vam3, hits give low values 1.02 | S. cerevisiae deletion strains, locus YOR136W, strain idh2, hits give low values 1.01 | S. cerevisiae deletion strains, locus YOR144C, strain elg1, hits give low values 1.02 | S. cerevisiae deletion strains, locus YOR184W, strain ser1, hits give low values 1.01 | S. cerevisiae deletion strains, locus YOR231W, strain MKK1, hits give low values 0.983 | S. cerevisiae deletion strains, locus YOR265W, strain rbl2, hits give low values 1.01 | S. cerevisiae deletion strains, locus YOR270C, strain vph1, hits give low values 1.06 | S. cerevisiae deletion strains, locus YOR290C, strain snf2, hits give low values 1.02 | S. cerevisiae deletion strains, locus YOR316C, strain cot1, hits give low values 1.02 | S. cerevisiae deletion strains, locus YPL051W, strain arl3, hits give low values 1.01 | S. cerevisiae deletion strains, locus YPL055C, strain LGE1, hits give low values 1.01 | S. cerevisiae deletion strains, locus YPL078C, strain atp4, hits give low values 1.02 | S. cerevisiae deletion strains, locus YPL106C, strain sse1, hits give low values 1.03 | S. cerevisiae deletion strains, locus YPL240C, strain hsp82, hits give low values 1 | S. cerevisiae deletion strains, locus YPL241C, strain CIN2, hits give low values 1.01 and 0.991 | S. cerevisiae deletion strains, locus YPL256C, strain CLN2, hits give low values 0.978 | S. cerevisiae deletion strains, locus YPR119W, strain clb2, hits give low values 1.01 | S. cerevisiae deletion strains, locus YPR141C, strain kar3, hits give low values 1.02 | S. cerevisiae deletion strains, locus YPR163C, strain tif3, hits give low values 1.03 | S. cerevisiae deletion strains, locus YPR167C, strain met16, hits give low values 1.02 | S. cerevisiae deletion strains, strain wtn01, hits give low values 1.01 | S. cerevisiae strains, strain wild type, hits give low values 1.01
